Screening data: PubChem, several laboratories
Only some compounds are listed: those with a hit (about 4.2% of all), similar ones and a draw of the others.
BJeLR lethal – MLPCN primary cell-based screen for lethality selective to Ras in HRASV12 cells. BJeLR (HRASV12) viability, CellTiter-Glo ATP luminescence, 48 h. inhibition, % (no concentration beside the values). 300,000 compounds, 0.17% hits; in the data active = inhibition above about 50%
RecA splice inh – Mtb RecA intein splicing inhibitors, primary screen, biochemical, fluorescence, HTS | Protein RecA (Mycobacterium tuberculosis (strain ATCC 25618 / H37Rv)), P9WHJ3 | cell-free RecA intein splicing | inhibition, % (concentration not given with the values) | 290,000 compounds, 0.75% hits | AID 2221, 2009; in the data active = inhibition above about 30%;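 note: 0% = vehicle wells and 100% = reference inhibitor control wells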
PrPC TRFRET – inhibitors of human cell surface prion protein PrPC, primary screen, cell-based, TR-FRET; TR-FRET read-out; inhibition, % at 13.8 µM; 370,000 compounds, 0.43% hits; in the data active = inhibition above about 24%; note: 0% = median of the test wells and 100% = reference compound wells
FBA Mtb inh – Mtb FBA enzyme inhibitors, primary screen, biochemical, fluorescence, strain H37Rv | AID 588726, 2011 | Fructose-bisphosphate aldolase (Mycobacterium tuberculosis (strain ATCC 25618 / H37Rv)), … | 360,000 compounds, 2.3% hits | inhibition, % at 1 µM | purified M. tuberculosis FBA, fluorescence read-out; in the data active = inhibition above about 27%;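 note: 0% = vehicle and 100% = reference inhibitor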
Target sequence (P9WQA3 whole entry, looked up): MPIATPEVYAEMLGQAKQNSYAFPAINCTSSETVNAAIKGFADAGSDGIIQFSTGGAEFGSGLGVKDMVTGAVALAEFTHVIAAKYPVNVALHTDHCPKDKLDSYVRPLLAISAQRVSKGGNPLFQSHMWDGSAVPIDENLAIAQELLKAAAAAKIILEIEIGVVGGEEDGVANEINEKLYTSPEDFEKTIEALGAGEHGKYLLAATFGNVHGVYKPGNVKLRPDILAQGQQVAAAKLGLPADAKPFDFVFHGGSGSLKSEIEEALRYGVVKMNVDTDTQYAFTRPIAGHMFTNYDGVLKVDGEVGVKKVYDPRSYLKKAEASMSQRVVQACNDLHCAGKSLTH
GDH-TPI inh – GDH-TPI coupling enzyme inhibitors, primary screen, artefact control for M. tuberculosis FBA inhibitor project, biochemical, absorbance, full deck; GDH-TPI coupled enzyme counterscreen, NADH absorbance; inhibition, % at 4.8 µM; 360,000 compounds, 1.2% hits; AID 588335, 2011; in the data active = inhibition above about 30%;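 note: 0% = DMSO wells and 100% = wells lacking the enzyme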
* = called active by the depositor.

For CCCCc1cc(=O)oc2c(C)c(OCC(=O)N3CCCC3)ccc12 the results were BJeLR lethal 5.3, RecA splice inh 0.8, PrPC TRFRET -2.3, FBA Mtb inh 24.1 and GDH-TPI inh 8.4.
`CCn1cc(/C=C(\NC(=O)c2ccc(OC)cc2)C(=O)NCCCn2ccnc2)c2ccccc21` gave PrPC TRFRET -5.7, FBA Mtb inh -4.5 and GDH-TPI inh 37.2*.
For COc1ccc2c(c1)C[C@]1(C)c3ccccc3C(=O)N(Cc3ccccc3)[C@H]21 the results were PrPC TRFRET 1.4, FBA Mtb inh -1.4 and GDH-TPI inh 2.2.
Screening O=C(NCC1CCCO1)c1ccc2c(c1)N(Cc1ccccc1)CCS2 (centres undefined) returned BJeLR lethal 5.3, RecA splice inh -6.1, PrPC TRFRET 9.9, FBA Mtb inh 141.4* and GDH-TPI inh -7.7.
For c1ccc(-c2nnc3n2N=C(c2ccc4ccccc4c2)CS3)nc1 the results were PrPC TRFRET -17.4.
For CC(C)OC(=O)c1cc(C(=O)c2cc(Cl)ccc2O)coc1=N the results were BJeLR lethal -4.2, RecA splice inh -12.1, PrPC TRFRET -1.0, FBA Mtb inh 1.9 and GDH-TPI inh 10.1.
For CCCCCC(=O)C(=O)c1ccc(O)cc1O the results were BJeLR lethal 9.9, RecA splice inh -0.2, PrPC TRFRET 5.8, FBA Mtb inh 10.2 and GDH-TPI inh 46.4*.
OC[C@@H]1[C@@H](c2ccccc2)C(c2ccc(F)cc2)=NN1c1ccccc1 was read as FBA Mtb inh 45.9* and GDH-TPI inh 4.5.
For O=c1oc2c(CN3CCN(CCO)CC3)c(O)ccc2cc1-c1ccccn1 the results were BJeLR lethal 3.5, RecA splice inh inactive, PrPC TRFRET -12.3, FBA Mtb inh active and GDH-TPI inh 17.5.
For CC1(C)C=C(c2ccc(C(=O)O)s2)CC(C)(C)N1 the results were BJeLR lethal 4.9, RecA splice inh 0.6, PrPC TRFRET -1.5, FBA Mtb inh 1.4 and GDH-TPI inh -0.7.
`COc1cc(OC)c(OC)cc1C=Cc1ccc2ccccc2n1` gave PrPC TRFRET -11.8, FBA Mtb inh 7.2 and GDH-TPI inh 31.0*.
Screening CN(Cc1ccccc1)c1nc(N)c([N+](=O)[O-])c(NCc2ccccc2)n1 returned BJeLR lethal 3.3, RecA splice inh 0.2, PrPC TRFRET 0.6, FBA Mtb inh -0.7 and GDH-TPI inh 30.9*.
For COc1cc2c(cc1NCc1ccccn1)oc1ccccc12 the results were BJeLR lethal -1.8, RecA splice inh 2.0, PrPC TRFRET -1.8, FBA Mtb inh 29.2* and GDH-TPI inh -0.4.
Screening Cc1c(C#N)c(NC(=O)CCl)n(Cc2cccs2)c1C returned BJeLR lethal 4.2, RecA splice inh 65.2*, PrPC TRFRET -1.1, FBA Mtb inh -1.6 and GDH-TPI inh -5.7.
Screening O=S1(=O)c2c(cccc2N2CCC[C@@H]2CO)O[C@@H]2CCN1C2 returned PrPC TRFRET -7.7.
Screening N#Cc1ccc(S(=O)(=O)N2CCCc3nc(-c4ccc(Br)cc4)ccc32)cc1 returned PrPC TRFRET 5.8.
For Cn1c(=O)c2c(nc(N/N=C/c3ccco3)n2C)n(C)c1=O the results were BJeLR lethal -1.1, RecA splice inh -1.8, PrPC TRFRET 2.8, FBA Mtb inh 1.3 and GDH-TPI inh 56.1*.
NC(=O)CCn1c2ccccc2c2ccccc21 was read as BJeLR lethal 1.0, PrPC TRFRET 6.1, FBA Mtb inh 0.8 and GDH-TPI inh 1.9.
Screening N#C/C(=C\c1ccco1)C(=O)Nc1cccc2ncccc12 returned BJeLR lethal 0.5, RecA splice inh 3.0, PrPC TRFRET -3.9, FBA Mtb inh 2.8 and GDH-TPI inh 33.0*.
`Oc1ccc(Nc2nc(-c3ccc(O)cc3)cs2)cc1` gave BJeLR lethal -16.1, RecA splice inh 33.5*, PrPC TRFRET -8.4, FBA Mtb inh 1.4 and GDH-TPI inh 17.1.
COc1ccc2cc(C=O)n(C)c2c1 was read as PrPC TRFRET -2.7, FBA Mtb inh 1.7 and GDH-TPI inh 44.5*.
For Cc1cccc(C=NNc2cc(C)c3cccc(C)c3n2)n1 the results were PrPC TRFRET 17.3.
CC1(C)Cc2c(C#N)c(NCCCO)nc(-c3ccccc3)c2CO1 was read as BJeLR lethal -4.5, RecA splice inh -1.9, PrPC TRFRET -7.6, FBA Mtb inh 12.9 and GDH-TPI inh 0.0.
For COCCN1Cc2cc(=O)n3c([nH]c4ccccc43)c2C1=N the results were BJeLR lethal -7.0, RecA splice inh -5.0, PrPC TRFRET 2.8, FBA Mtb inh active and GDH-TPI inh 10.1.
For Cc1ccc2nc(/C(C#N)=C\c3cc(C)n(-c4cccc([N+](=O)[O-])c4)c3C)[nH]c2c1 the results were BJeLR lethal 6.1, RecA splice inh 2.1, PrPC TRFRET 2.9, FBA Mtb inh -0.1 and GDH-TPI inh 31.6*.
COc1c(OC(C)=O)ccc(/C=C/c2ccc3ccccc3n2)c1[N+](=O)[O-] was read as BJeLR lethal 0.1, PrPC TRFRET -23.0, FBA Mtb inh -0.9 and GDH-TPI inh 43.1*.
`C[C@H]1CCCN1c1cccc2c1S(=O)(=O)N(C1CC1)CCCO2` gave PrPC TRFRET -2.3.
For COCCn1c(C)cc(/C=N/NC(=O)c2cc3ccccc3cc2O)c1C the results were FBA Mtb inh -1.0 and GDH-TPI inh 21.0.
For Cc1ccc(C(=O)CSc2ncnc3sc4c(c23)CCCC4)cc1 the results were BJeLR lethal 4.4, RecA splice inh -0.3, PrPC TRFRET 5.4, FBA Mtb inh 3.0 and GDH-TPI inh 1.9.
Cc1occc1C(=O)N/N=C/c1ccc(-c2ccccc2)cc1 was read as BJeLR lethal 61.7*, PrPC TRFRET 13.1, FBA Mtb inh 0.9 and GDH-TPI inh 18.4.
For O=C(N[C@H](C(=O)N1CCC[C@H]1C(=O)NC1CCCC1)C1CCCCC1)c1ccc(Cl)cc1Cl the results were PrPC TRFRET 10.1.
For CC(=O)c1c(C)[nH]c(C(=O)N2CCc3ccccc32)c1C the results were BJeLR lethal -0.1, PrPC TRFRET -2.7, FBA Mtb inh -2.6 and GDH-TPI inh 2.6.
Cc1cccc(-c2nc(C#N)c(N3CCC(C)CC3)o2)c1 was read as BJeLR lethal 5.2, RecA splice inh -5.0, PrPC TRFRET -5.1, FBA Mtb inh 8.9 and GDH-TPI inh 0.0.
COc1ccc(N2CCN(c3cc(C)nc4ccc(OC)cc34)CC2)cc1 was read as BJeLR lethal -6.0, RecA splice inh 0.7, PrPC TRFRET -4.0, FBA Mtb inh 0.7 and GDH-TPI inh -0.8.
